Experimental findings from PubChem BioAssay AID485367 (National Center for Advancing Translational Sciences (NCATS), 2010) are described below.

Screen size: about 330,000 compounds; about 560 (0.17%) were called active. Roughly 1% stayed inconclusive and do not appear here. Calls come from the whole dose curve; as a rule, active = well fitted inhibition curve with a large enough effect; inconclusive = small, poorly fitted or top-dose-only effect, or effect the other way; inactive = flat fitted curve, though single readings scatter. Shown is part of a subset that was picked to be rich in actives. Where a call stands in place of a potency, no number is given.
Potency is the fitted concentration of half-maximal effect.

Sequence of ATP-dependent 6-phosphofructokinase (Trypanosoma brucei brucei) (O15648 whole entry, looked up): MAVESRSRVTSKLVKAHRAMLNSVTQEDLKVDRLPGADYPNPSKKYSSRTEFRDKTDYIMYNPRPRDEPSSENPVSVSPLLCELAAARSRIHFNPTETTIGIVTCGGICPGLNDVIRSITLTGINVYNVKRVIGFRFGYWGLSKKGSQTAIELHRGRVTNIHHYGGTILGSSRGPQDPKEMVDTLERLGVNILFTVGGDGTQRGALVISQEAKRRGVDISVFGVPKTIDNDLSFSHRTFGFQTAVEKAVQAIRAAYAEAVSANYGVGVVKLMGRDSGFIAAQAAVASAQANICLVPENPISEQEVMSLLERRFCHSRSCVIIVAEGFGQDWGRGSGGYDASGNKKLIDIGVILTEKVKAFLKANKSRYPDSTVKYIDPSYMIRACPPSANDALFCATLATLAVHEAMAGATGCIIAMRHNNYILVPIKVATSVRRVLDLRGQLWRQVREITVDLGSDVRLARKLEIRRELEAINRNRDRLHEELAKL

For the assay, the target named is ATP-dependent 6-phosphofructokinase (Trypanosoma brucei brucei) (UniProt O15648). The assay is described as follows: qHTS Assay to Find Inhibitors of T. brucei phosphofructokinase. Note: nearly all actives have a fitted effect of over 60% in size. To be noted: T. brucei PFK, ADP-Glo luminescence; series mostly up to 57.5 µM. Summed up:
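PFK 1.25 nM, F6P 0.5 mM, ATP 0.1 mM, 0.1 M TEA pH 8.0, 5 mM MgCl2, 0.01% Tween20, 0.1% BSA; 45 min RT. ADP-Glo readout. qHTS titration up to 57 uM; curves fitted, compounds curve-classed.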
As to `O=C1CSC(=S)N1c1ccc(O)cc1`, the Potency entry is “inactive”.

As to `Cc1ccnc(NC(=O)c2ccc(Cl)c([N+](=O)[O-])c2)c1`, the Potency result was “inactive”.

Regarding `COc1ccc(CNC(=O)C(NS(=O)(=O)c2cccc3nsnc23)C(C)C)cc1` (stereo unspecified), the Potency entry was “inactive”.

Consider `Cc1nc(N)nc(SCc2ccc([N+](=O)[O-])cc2)c1N`, for which the Potency was 13.5 µM (active).

For the compound `CCN(CC)CCCSc1nc2ccccc2s1`, the Potency entry was “inactive”.

Take `FC(F)(F)C1CCCN(c2nsc3ccccc23)C1` (stereo unspecified): the Potency is 6.75 µM (active).

Consider `COc1cc(N2C(=O)CSC2=S)cc(OC)c1OC`, for which the Potency entry is “inactive”.

Consider `CCOC(=O)c1c(CNCc2ccccc2F)c2sc(C)cc2n1C`, for which the Potency result is “inactive”.

Consider `O=C(Nc1ccncc1)c1ccc([N+](=O)[O-])cc1Cl`, for which the Potency entry was “inactive”.

For `CC(C)(C)NC(=O)NC(=O)COC(=O)Cc1c(F)cccc1Cl`, the Potency result was “inactive”.

On to `CCOC1CS(=O)(=O)CC1OCC` (stereo unspecified), for which the Potency entry was “inactive”.

As to `Nc1ccccc1SC(C[N+](=O)[O-])c1ccccc1` (stereo unspecified), the Potency was 13.5 µM (active).

With `Cc1ccc(C(=O)COC(=O)c2cccc(N3C(=O)c4c(C)nc5ccccc5c4C3=O)c2)cc1C`, the Potency result is “inactive”.

Turning to `CCOCCOC(=O)C1=C(C)N(C)C(=O)NC1c1ccccc1F` (stereo unspecified), the Potency result was “inactive”.

Consider `Cc1c(CCO)c(=O)n(-c2ccccc2)n1S(=O)(=O)c1ccc(F)cc1`, for which the Potency result was “inactive”.

As for `CCOc1ccc(NCCC(=O)c2ccc3c(c2)OCO3)cc1`, the Potency entry was “inactive”.

For `O=C(COC(=O)CNS(=O)(=O)c1ccccc1)NC12CC3CC(CC(C3)C1)C2`, the Potency entry was “inactive”.

Regarding `N=C1/C(=C/c2cccn2-c2cccc([N+](=O)[O-])c2)C(=O)N=C2SC=CN12`, the Potency entry is “inactive”.

As to `O=C(COC(=O)/C=C/c1ccc(OC(F)F)cc1)NC1CCCCC1`, the Potency entry was “inactive”.

For the compound `CC(NC(=O)c1ccc(S(=O)(=O)Nc2ccccc2)cc1)c1ccc(S(N)(=O)=O)cc1` (stereo unspecified), the Potency result is “inactive”.

With `NC(=O)c1ccc(Nc2ccc3nonc3c2[N+](=O)[O-])cc1`, the Potency entry was “inactive”.
